According to the supplement of paper PMC6555819:

tested on: VDR:RXRa (NR concentration 270 nM, RXRa partner concentration 90 nM); experiment: PBM binding z-score (relative to random genomic background probes); higher = stronger binding; sequences stand for … in GC…GCGATTGACAGCGTAGAATGAAGG
Description: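 Protein-binding microarray (Agilent 4x180K custom design, double-stranded 60-nt probes: 5' GC cap, 34-nt variable region, 24-nt constant primer region; full probe sequence given). Purified or IVT nuclear receptor:RXRα heterodimers (3:1 NR:RXRα, mostly 270:90 nM) or homodimers were incubated for 1 h in PBS with 2% milk and no ligand, then detected with Alexa488 antibodies. Fluorescence from o1-orientation probes (~5 replicates averaged) was converted to z-scores against 500 random hg19 background probes. Variable regions are seed direct-repeat (DR0–DR5) sites, all their single-nucleotide variants and half-site ablations.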

Sequence	PBM binding z-score
TAGCCTAGGTCAGATCGGGCCAATATACGCTATA	1.01
GGAACGAGGGCAAGTTGAGAGCAGAGTTTGATGG	0.881
ATCTCTAGGTAAAAGTTCAGTGATTCCCGAGGAT	1.05
GATACAGGGTCAAGGCCAGAGAACGCGTATTGAT	3.99
TCTCAGAGGACACGAAAGGTCAGAGCTCGACATC	3.62
ACTAGCAGGCCATGGGTCACTCAAGATTAGTCCG	0.6
TCTCAAAGTTCAAAGGTAACGTAAGTATCCACAC	4.93
TCGGGTAGGTTAGGGGCATTCAGAATGGCGTCGA	1.57
ATCTCTCGGTAAAAGTTCAGTGAATCCCGAGGAT	1.03
CGAAATAGGTCAAGGACAGTGAATCTCCGCACGC	2.46
ATATGTAGGTTAGCTGGTGTCATTCAGACTAGGC	1.4
TCGAGTAGGTTGGTCGGGGCATTCAGCCAACATA	0.314
CCGACTGGGGCAAAGGTTTCCATACTCAGTACGA	-0.277
CGAACTAGGTCAGAACAGCACAGTGAAGGATGAT	0.261
CGTCCAAGGTCAGCAGGTAAGTGAAAGCGACGTG	2.55
GGAACAAGGGCATTCGAGTTGATAGCATGGCGAT	3.12
ACTAGCAGGCCAAGTTTGGGTCACCCAAACAAAG	1.13
TCTATTAGTTGATTAGGGCAACCGGAACAGCGGA	0.629
ACTATTAGTTGAGACGAGGGCAACCGGTAGGTTG	0.837
CCTACTAGGCCAAAAAGGTCATTGATGCCGATAA	5.16

Sequence	PBM binding z-score
CCTATTAGTTGACCATAAGGGCAACCGGAGCTCG	0.682
CAAACTAGGTCAACGGTCAAAGTCGAGCCAACCA	2.71
ATCTCAAGGTAACAAGTTCAGTGAAAGAGAGGAC	2.8
CCGAGTAGGTTATGGGGGATTCAGGCAACGGTGA	1.45
AGAATGAGGTTATTAAGATCAGGCAATTGCGGTC	2.48
TGTCAAAGTTCAAAGGTAACGGAAGTATCCACAC	5.14
CGTCCAAGGTCAAACGTCAGTGAAGAGATGACGG	4.37
CCTTACAGGTCACTCCAGGTTATAGCATCGGAGT	4.12
ATCGAGAGGTCGTGAGGTGAGTATACAGAAAGGC	3.3
ATTACAGGGTCACTAGGCCAGAGTAGGTACGAAT	4.19
CATACAGGGCCAGCTAGGCCAGAGTAGGGACGGC	-0.78
ACTAGCAGGCCAAGGGGCACTCAAGATTAGTCCG	-0.375
AGAACGAGGGCAGTGAGTTGATAGCACGGGTGGC	3.91
GCATTTAGGTAATACAAGGTGAAAGTCCGATTGT	0.176
CGTCCAAGGTCAAGGTCAGTGGAAGAGACTCGAA	4.89
TCATATAGGTAAAAGGGGAAAGTCGGTGTGGTAA	0.861
AGAATGAGGTTATCAAAGATCAGGGAAACGCTTG	1.12
ATCTCTAGGTAAGACTCAGTTCAGTGAGGAACGC	0.748
CAAACTAGGTCATGAGGTCAAAGTCCGCTTCCCG	6.08
TCCGCTAGGTCAACGATGGTCAGCTAATCTGCTA	1.45
